Experimental data taken from PubChem BioAssay.
Calls of active or inactive are those of the source. Unless noted, no rule for the calls is given here.

Columns and labels:
[1] = anti-His antibody binders, primary screen, artefact control for SMM control protein annotation, biochemical, small-molecule microarray, 635 nm fluorescence (AID 1128); settings: anti-His Alexa647 antibody binding, higher = more signal;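 also: score merges feature fluorescence with signal-to-noise for each printed compound spot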
[2] = tested on: Human papillomavirus type 1a E7 protein (residues 1-88); assay: HPV1a E7 small-molecule binders, primary screen, biochemical, small-molecule microarray, residues 1-88, 635 nm (AID 1129); settings: small-molecule microarray binding, fluorescence 635 nm; higher = more signal
[3] = target: Focal adhesion kinase 1 (Homo sapiens) (UniProt Q05397); assay: small-molecule microarray binders of FAK, primary screen, biochemical, 635/667 nm fluorescence, BSA, DTT (AID 1130); settings: PTK2 binding, 635 nm fluorescence, higher = more signal;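 also: composite of spot emission at 667 nm and signal to noise over triplicate slides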
[4] = tested on: Fibrinogen (Alexa647-labelled); assay: fibrinogen binders on compound microarrays, profiling panel, artefact control for SMM control-protein annotation, biochemical, small-molecule microarray, 635/667 nm fluorescence (AID 1131); settings: fibrinogen-A647 binding fluorescence, higher = more signal;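 also: z-score merges 667 nm fluorescence with per-spot signal-to-noise over triplicate slides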
[5] = target: Follistatin (Homo sapiens) (UniProt P19883); assay: follistatin binders on small-molecule microarrays, primary screen, biochemical, small-molecule microarray, 635/667 nm fluorescence (AID 1132); settings: FST binding, 635 nm fluorescence, higher = more signal
[6] = target: Fibroblast growth factor 2 (Homo sapiens) (UniProt P09038); assay: FGF2 binders on small-molecule microarrays, primary screen, biochemical, small-molecule microarray, 635/667 nm fluorescence (AID 1133); settings: small-molecule microarray binding, FGF2, fluorescence 635/667; higher = more signal
[7] = mitochondrial membrane potential change in A549 cells, profiling panel, cell-based, JC-1 fluorescence, basal, 24 h, 100 nL (AID 1138); settings: higher = more signal;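 also: A549 lung adenocarcinoma cells under basal conditions with no added stimulus; test concentration not given here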
[8] = tested on: Lefty1; assay: Lefty1 binders on small-molecule microarrays, primary screen, biochemical, small-molecule microarray, 635/667 nm fluorescence (AID 1139); settings: small-molecule microarray binding, fluorescence 635/667; higher = more signal
[9] = tested on: wheat germ agglutinin (Triticum aestivum), Alexa647-labelled; assay: wheat germ agglutinin binders on compound microarrays, profiling panel, artefact control for SMM control-protein annotation, biochemical, small-molecule microarray, 635/667 nm fluorescence (AID 1140); settings: WGA-A647 binding, 635 nm fluorescence, higher = more signal;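 also: score merges 667 nm feature emission with signal to noise over triplicate slides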
[10] = target: Luciferin 4-monooxygenase (Photinus pyralis) (UniProt P08659); assay: firefly luciferase enzyme inhibitors, primary screen, biochemical, luminescence, purified enzyme, 2006 set (AID 1141); settings: SteadyGlo luminescence, 30 min, higher = more signal, called active from +8 up or from −8 down;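 also: cell-free assay with purified firefly luciferase at 100 ng per well in PBS; test concentration not given here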
[11] = tested on: Wnt5a (protein binding on small-molecule microarray); assay: Wnt5a binders on small-molecule microarray, primary screen, biophysical, 635/667 nm fluorescence (AID 1142); settings: 635 nm fluorescence, higher = more signal;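 also: fluorescence read at 667 nm with signal to noise per printed feature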
[12] = cell viability in Huh7 cells, primary screen, cytotoxicity control for HCV replication inhibitor project, CellTiter-Glo luminescence, basal, 48 h (AID 1143); settings: Huh7 HCV replicon, higher = more signal, called active from +8 up or from −8 down;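 also: Huh7 hepatoma cells carrying a hepatitis C replication reporter with no stimulus; test concentration not given here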
[13] = P. aeruginosa biofilm formation inhibitors, primary screen, PAO1 strain, BacTiter-Glo luminescence, LB-PBS (AID 1144); settings: 12 h, higher = more signal
[14] = CREB reporter modulators without forskolin, primary screen, cell-based, PC12, CRE-LacZ reporter, unstimulated (AID 1145); settings: no forskolin, luminescence, 4.5 h, higher = more signal, called active from +8 up or from −8 down
[15] = CREB reporter modulators under forskolin, primary screen, cell-based, PC12, CRE-LacZ reporter, forskolin-stimulated (AID 1146); settings: luminescence, 4.5 h, higher = more signal, called active from +8 up or from −8 down;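 also: PC12 cells with 6xCRE LacZ reporter stimulated by forskolin 10 µM; beta-galactosidase reporter signal reflecting CREB driven transcription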
[16] = target: Streptavidin (Streptomyces avidinii) (UniProt P22629); assay: streptavidin binders on small-molecule microarray, primary screen, artefact control for SMM compound annotation, biophysical, 635/667 nm fluorescence (AID 1147); settings: streptavidin binding, higher = more signal;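 also: signal reflects streptavidin binding to arrayed compounds as a control protein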
[17] = small-molecule binders of probe aInhba, primary screen, biochemical, small-molecule microarray, 635/667 nm fluorescence (AID 1148); settings: higher = more signal;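 also: score merges 667nm spot fluorescence with signal-to-noise for antibody binding to printed compounds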
[18] = target: Torsin-1A (Homo sapiens) (UniProt O14656); assay: torsin A binders from cell lysate, primary screen, small-molecule microarray, wild-type, 635/667 nm (AID 1149); settings: COS7 hTOR1A-WT lysate, 635 nm fluorescence, higher = more signal
[19] = target: Torsin-1A (Homo sapiens) (UniProt O14656); assay: small-molecule binders of mutant TOR1A in lysate, primary screen, cell lysate, small-molecule microarray, COS7 lysate, 635/667 nm fluorescence (AID 1150); settings: COS7 hTOR1A mutant lysate, 635 nm fluorescence, higher = more signal;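 also: score pools 667 nm emission and signal to noise measuring lysate protein binding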
[20] = tested on: Sonic hedgehog protein (Shh); assay: small-molecule binders of Shh protein, primary screen, biochemical, small-molecule microarray, 635/667 nm fluorescence (AID 1151); settings: small-molecule microarray binding, 635 nm fluorescence; higher = more signal;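 also: Shh protein binding to compounds spotted on small-molecule microarray slides; score combines spot fluorescence intensity with signal-to-noise across triplicate slides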

Sequence of Torsin-1A (Homo sapiens) (O14656 whole entry, looked up): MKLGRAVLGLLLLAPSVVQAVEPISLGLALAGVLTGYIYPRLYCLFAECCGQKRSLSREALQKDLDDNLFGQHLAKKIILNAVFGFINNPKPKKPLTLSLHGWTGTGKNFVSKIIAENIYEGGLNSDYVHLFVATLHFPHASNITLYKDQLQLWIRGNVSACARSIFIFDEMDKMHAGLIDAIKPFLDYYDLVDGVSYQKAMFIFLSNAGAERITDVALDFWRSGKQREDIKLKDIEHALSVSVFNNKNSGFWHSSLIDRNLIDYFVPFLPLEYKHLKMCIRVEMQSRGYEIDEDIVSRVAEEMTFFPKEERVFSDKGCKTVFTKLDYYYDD
Sequence of Fibroblast growth factor 2 (Homo sapiens) (P09038 whole entry, looked up): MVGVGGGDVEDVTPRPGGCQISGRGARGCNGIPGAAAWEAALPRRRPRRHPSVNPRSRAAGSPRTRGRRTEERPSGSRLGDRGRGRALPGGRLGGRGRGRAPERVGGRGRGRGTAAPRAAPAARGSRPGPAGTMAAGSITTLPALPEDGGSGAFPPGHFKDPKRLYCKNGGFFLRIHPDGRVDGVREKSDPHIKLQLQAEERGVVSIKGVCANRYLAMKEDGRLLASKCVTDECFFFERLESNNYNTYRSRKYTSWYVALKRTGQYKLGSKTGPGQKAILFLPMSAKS
Sequence of Follistatin (Homo sapiens) (P19883 whole entry, looked up): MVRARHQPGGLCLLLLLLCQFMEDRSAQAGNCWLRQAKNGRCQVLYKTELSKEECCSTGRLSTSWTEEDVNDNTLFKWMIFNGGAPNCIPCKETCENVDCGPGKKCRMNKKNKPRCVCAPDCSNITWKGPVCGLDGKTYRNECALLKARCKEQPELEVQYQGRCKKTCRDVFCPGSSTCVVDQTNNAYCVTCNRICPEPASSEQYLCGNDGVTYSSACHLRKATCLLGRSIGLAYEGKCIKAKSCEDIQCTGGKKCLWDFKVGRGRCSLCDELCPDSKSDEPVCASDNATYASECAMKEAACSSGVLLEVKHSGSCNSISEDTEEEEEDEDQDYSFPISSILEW
Sequence of Focal adhesion kinase 1 (Homo sapiens) (Q05397 whole entry, looked up): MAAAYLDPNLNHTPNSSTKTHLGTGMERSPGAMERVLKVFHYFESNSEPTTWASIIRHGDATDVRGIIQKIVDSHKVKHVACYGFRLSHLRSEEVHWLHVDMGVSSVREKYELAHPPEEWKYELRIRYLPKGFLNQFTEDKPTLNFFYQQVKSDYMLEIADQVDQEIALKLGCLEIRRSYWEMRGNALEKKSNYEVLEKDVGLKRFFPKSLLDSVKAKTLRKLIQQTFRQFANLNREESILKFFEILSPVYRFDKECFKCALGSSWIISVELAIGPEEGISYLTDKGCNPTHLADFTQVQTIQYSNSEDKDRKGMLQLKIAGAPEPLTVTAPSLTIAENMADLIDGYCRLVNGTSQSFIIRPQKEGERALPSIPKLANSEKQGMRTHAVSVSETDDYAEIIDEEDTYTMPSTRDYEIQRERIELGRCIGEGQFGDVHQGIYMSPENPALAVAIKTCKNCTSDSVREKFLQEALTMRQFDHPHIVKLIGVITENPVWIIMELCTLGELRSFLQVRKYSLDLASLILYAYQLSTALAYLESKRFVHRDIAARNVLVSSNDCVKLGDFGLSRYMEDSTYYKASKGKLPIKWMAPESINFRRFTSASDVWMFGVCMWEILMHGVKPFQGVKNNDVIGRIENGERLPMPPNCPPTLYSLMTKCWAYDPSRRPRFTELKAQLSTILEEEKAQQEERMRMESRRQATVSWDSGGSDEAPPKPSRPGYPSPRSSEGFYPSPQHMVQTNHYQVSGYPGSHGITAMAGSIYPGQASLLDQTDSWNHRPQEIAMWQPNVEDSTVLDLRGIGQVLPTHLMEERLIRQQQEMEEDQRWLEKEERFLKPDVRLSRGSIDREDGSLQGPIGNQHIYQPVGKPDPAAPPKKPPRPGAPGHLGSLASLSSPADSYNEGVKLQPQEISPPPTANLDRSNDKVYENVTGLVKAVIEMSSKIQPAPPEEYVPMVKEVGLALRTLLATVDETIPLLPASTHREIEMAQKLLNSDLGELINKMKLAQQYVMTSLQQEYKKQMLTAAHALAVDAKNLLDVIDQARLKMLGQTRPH
Sequence of Streptavidin (Streptomyces avidinii) (P22629 whole entry, looked up): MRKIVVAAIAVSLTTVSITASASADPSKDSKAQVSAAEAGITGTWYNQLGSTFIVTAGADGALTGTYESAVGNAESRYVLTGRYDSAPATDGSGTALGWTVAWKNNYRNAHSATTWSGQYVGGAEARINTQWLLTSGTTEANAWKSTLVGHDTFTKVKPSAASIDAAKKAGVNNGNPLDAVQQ
Sequence of Luciferin 4-monooxygenase (Photinus pyralis) (P08659 whole entry, looked up): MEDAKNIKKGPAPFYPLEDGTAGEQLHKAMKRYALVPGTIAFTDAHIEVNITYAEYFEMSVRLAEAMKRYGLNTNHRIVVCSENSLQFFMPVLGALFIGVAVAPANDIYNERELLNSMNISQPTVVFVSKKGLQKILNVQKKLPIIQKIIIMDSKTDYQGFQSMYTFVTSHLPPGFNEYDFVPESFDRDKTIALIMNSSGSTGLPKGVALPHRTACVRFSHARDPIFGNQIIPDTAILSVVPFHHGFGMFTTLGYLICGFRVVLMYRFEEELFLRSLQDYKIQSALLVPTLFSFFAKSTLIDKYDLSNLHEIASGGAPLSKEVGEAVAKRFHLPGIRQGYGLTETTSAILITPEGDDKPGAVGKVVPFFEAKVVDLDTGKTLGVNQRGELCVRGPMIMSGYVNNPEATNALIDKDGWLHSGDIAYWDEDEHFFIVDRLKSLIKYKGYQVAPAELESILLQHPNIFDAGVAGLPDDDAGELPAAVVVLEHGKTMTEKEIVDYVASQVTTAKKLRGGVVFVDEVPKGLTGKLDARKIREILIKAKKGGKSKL

| Compound | composite z-score [1] | composite z-score [2] | composite z-score [3] | composite z-score [4] | composite z-score [5] | composite z-score [6] | z-score [7] | composite z-score [8] | composite z-score [9] | z-score [10] | composite z-score [11] | z-score [12] | z-score [13] | z-score [14] | z-score [15] | composite z-score [16] | composite z-score [17] | composite z-score [18] | composite z-score [19] | composite z-score [20] |
| --- | --- | --- | --- | --- | --- | --- | --- | --- | --- | --- | --- | --- | --- | --- | --- | --- | --- | --- | --- | --- |
| COc1cc(OC)c(C(O)C2C=CC3C(=O)N(c4ccccc4)C(=O)C3N2Nc2ccccc2)cc1Br (stereo not given) | 1.95 | 1.18 | 0.531 | 0.454 | 0.461 | -0.179 | -0.267 | 0.387 | 0.126 | -0.229 (inactive) | -0.0276 | -1.12 (inactive) | -0.415 (inactive) | 0.0501 (inactive) | -0.434 (inactive) | 1.24 | 0.0155 | -0.162 | 0.282 | -0.381 |
| COCCOC(=O)N1C(=O)[C@@]2(c3cc(C#CCNC(N)=O)ccc31)[C@H](C(=O)N1CCc3cc(OC)c(OC)cc3C1)[C@H]1C(=O)O[C@H](c3ccccc3)[C@H](c3ccccc3)N1[C@@H]2c1ccccc1OCCO | 1.16 | 0.778 | 0.378 | 0.757 | 1.2 | 1.48 | -1.12 | 0.716 | 0.524 | -0.709 (inactive) | 0.358 | -2.32 (inactive) | -0.772 (inactive) | 0.0776 (inactive) | -0.979 (inactive) | 0.639 | 0.0301 | 0.969 | 0.498 | 1.81 |
